Source: PubChem BioAssay (several laboratories)
AMPAR-TARP mod = modulators of GluA2-stargazin AMPA receptor complexes, primary screen, cell-based, membrane potential dye; 40,000 tested, 3.5% active; Voltage-dependent calcium channel gamma-2 subunit (Mus musculus) + Glutamate receptor 2 …; HEK293 GluA2+stargazin, membrane potential dye (FDSS), glutamate EC50; hits were called plate by plate, in both directions; calls only at 30 µM;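 active = any of four per-well response measures lying three or more SD from its plate-wide compound average, in either direction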
Target sequence (O88602 whole entry, looked up): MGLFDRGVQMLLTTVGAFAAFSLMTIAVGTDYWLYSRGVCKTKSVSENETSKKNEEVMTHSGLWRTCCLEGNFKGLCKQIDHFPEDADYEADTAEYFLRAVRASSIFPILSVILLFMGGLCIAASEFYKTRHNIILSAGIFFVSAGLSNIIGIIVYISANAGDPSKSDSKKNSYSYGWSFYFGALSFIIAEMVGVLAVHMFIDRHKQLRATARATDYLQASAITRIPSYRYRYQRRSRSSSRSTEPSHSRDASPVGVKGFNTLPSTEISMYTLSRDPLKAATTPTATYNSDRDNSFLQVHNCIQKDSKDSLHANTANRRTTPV
Target sequence (P19491 whole entry, looked up): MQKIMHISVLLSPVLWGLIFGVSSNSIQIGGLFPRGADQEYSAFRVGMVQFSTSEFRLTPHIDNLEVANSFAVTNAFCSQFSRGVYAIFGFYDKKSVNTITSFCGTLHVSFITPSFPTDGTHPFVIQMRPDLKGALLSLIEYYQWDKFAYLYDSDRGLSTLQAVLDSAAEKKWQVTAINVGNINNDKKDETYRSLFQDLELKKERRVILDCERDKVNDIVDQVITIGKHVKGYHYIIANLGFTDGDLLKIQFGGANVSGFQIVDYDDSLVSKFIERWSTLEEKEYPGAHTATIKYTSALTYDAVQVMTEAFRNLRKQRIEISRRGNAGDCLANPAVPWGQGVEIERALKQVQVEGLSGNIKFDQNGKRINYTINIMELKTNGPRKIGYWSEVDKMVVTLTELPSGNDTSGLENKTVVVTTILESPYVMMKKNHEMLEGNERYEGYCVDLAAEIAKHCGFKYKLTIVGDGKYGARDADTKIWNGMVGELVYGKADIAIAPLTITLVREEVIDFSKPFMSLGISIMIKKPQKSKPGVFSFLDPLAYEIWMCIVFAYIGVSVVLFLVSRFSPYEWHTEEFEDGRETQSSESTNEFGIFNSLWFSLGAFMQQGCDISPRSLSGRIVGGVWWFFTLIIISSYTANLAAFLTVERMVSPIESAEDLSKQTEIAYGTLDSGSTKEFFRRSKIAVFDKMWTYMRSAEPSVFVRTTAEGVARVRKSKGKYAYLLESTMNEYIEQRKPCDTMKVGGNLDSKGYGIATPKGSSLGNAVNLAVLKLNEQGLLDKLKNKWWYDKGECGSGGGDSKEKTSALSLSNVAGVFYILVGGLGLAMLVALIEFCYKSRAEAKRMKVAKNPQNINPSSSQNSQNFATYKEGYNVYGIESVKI
GIRK2 act = activators of NPY4-receptor-primed GIRK2 channels, summary, cell-based, HEK293, thallium flux; HEK293 GIRK2/NPY4 cells, thallium flux fluorescence; activation (% efficacy), % for hits at 37.5 µM; G protein-activated inward rectifier potassium channel 2 (Homo sapiens), P48051; AID 1259324, 2017; 34,000 tested, under 10 active;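 active = primary screen hit, no activity in plain HEK293 cells, and in GIRK2-only cells above 5% efficacy rising with concentration; inactive = the rest, including fluorescent compounds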;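 note: efficacy is normalized control-subtracted fluorescence 15 s after thallium addition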
Of the large screens only hits and unclear results are named; the others gave an inactive call. Many of the other results were omitted from the sample, so hits are more common in it than they were.

COc1ccc(C)cc1NC(=O)NCCOc1ccc(F)cc1	none
COc1ccc(Cl)cc1C(=O)Nc1nnc(-c2ccnn2C(C)C)o1	AMPAR-TARP mod active
N#Cc1ccccc1NC(=O)C(=O)NCCN1CCOC(c2ccccc2)C1 (stereo unspecified)	none (no result: AMPAR-TARP mod)
Cc1cccc(OCC(O)Cn2c(N3CCN(c4ccccc4)CC3)nc3c2c(=O)n(C)c(=O)n3C)c1 (stereo unspecified)	none (no result: GIRK2 act)
CCn1c2ccccc2c2cc(NC(=O)CN3CCN(C4c5ccccc5-c5ccccc54)CC3)ccc21	none (no result: GIRK2 act)
COc1ccc(C(=O)Nc2nnc(-c3cc(C)nn3C)o2)cc1OC	none (no result: AMPAR-TARP mod)
CC(C)(C)c1csc(NC(=O)C2CCCCN2S(C)(=O)=O)n1 (stereo unspecified)	none (no result: AMPAR-TARP mod)
O=C(Cc1noc2ccccc12)N1CCN(c2ccc(-c3ccccn3)nn2)CC1	none
CCOc1ccc2ccccc2c1C(=O)NCC(c1ccc(F)cc1)N1CCOCC1 (stereo unspecified)	AMPAR-TARP mod active (no result: GIRK2 act)
Cc1ccc(NC(=O)C(=O)NCCN2CCOCC2)cc1N1CCCC1=O	none
Cc1cncn(CC(=O)NCCc2ccc(S(N)(=O)=O)cc2)c1=O	none
CN1CCOc2ccc(NS(=O)(=O)c3ccc(-c4ccccc4)cc3)cc2C1=O	none (no result: GIRK2 act)
CCC(O)c1nc2ccccc2n1CCOc1ccccc1 (stereo unspecified)	AMPAR-TARP mod active (no result: GIRK2 act)
O=C(Cn1c(CO)cnc1SCc1c(F)cccc1Cl)NC1CCCC1	AMPAR-TARP mod active
COc1ccccc1N1CCN(CC(N)=O)CC1	none (no result: GIRK2 act)
Cc1nc(NCCNC(=O)c2ncccn2)cc(N2CCOCC2)n1	AMPAR-TARP mod active
CCNc1cc(NCCNC(=O)c2ncccn2)nc(C)n1	AMPAR-TARP mod active
CCOc1ccc(C(=O)NCC(c2ccc(F)cc2)N2CCOCC2)cc1OCC (stereo unspecified)	none (no result: GIRK2 act)
CCOc1ccc(-c2nnc(NC(=O)CC)o2)cc1OCC	AMPAR-TARP mod active
COc1ccccc1NC(=O)c1nn(-c2ccc(F)cc2)cc1OCc1ccccc1	AMPAR-TARP mod active
COc1ccc(-c2ccc(=O)n(CCCC(=O)Nc3cccc(C(C)=O)c3)n2)cc1OC	none
CSc1ccccc1CN1CCC(CNC(=O)/C=C/c2ccc3c(c2)OCO3)CC1	none
CCCCN1CC(c2nc3ccccc3n2Cc2cccc(Cl)c2)CC1=O (stereo unspecified)	AMPAR-TARP mod active (no result: GIRK2 act)
COc1ccc(CCS(=O)(=O)Nc2ccc3c(c2)N(C(=O)c2ccco2)CC3)cc1	none
Cc1nc(NC(=O)c2ccc(S(=O)(=O)N(C)Cc3ccccc3)cc2)sc1C	none
CC(=O)N1CCN(c2nnc(SCC(=O)Nc3cc(C)on3)s2)CC1	none
Cc1cc(NCCN2CCOCC2)n2ncc(-c3ccccc3Cl)c2n1	none
COc1ccc(-n2nc3c(c2NC(=O)C(=O)NCc2ccco2)CS(=O)(=O)C3)cc1	AMPAR-TARP mod active
CC(C)S(=O)(=O)c1ccc(C(=O)Nc2nc3c(s2)CSc2ccccc2-3)cc1	none
Cc1cnc2c(c1SCC(=O)N(C(C)C)C(C)C)c(=O)n(C)c(=O)n2C	none
COc1ccc(OCC(=O)Nc2ccc3c(c2)N(C(=O)C(C)(C)C)CC3)cc1	none
COc1cc([N+](=O)[O-])ccc1NC(=O)c1ccc(=O)n(Cc2ccc(F)cc2)c1	AMPAR-TARP mod active
CCc1nnc2ccc(N3CCN(C(=O)Nc4ccc(F)c(F)c4)CC3)nn12	none
O=S(=O)(NCC#CCN1CCCCC1)c1ccc2ccccc2c1	AMPAR-TARP mod active (no result: GIRK2 act)
COc1ccc(-c2ccc(=O)n(CCNC(=O)c3ccc(S(=O)(=O)N(C)C)cc3)n2)cc1	none (no result: GIRK2 act)
Cc1cc(C(F)F)n2ncc(C(=O)NC3CCCCCC3)c2n1	none (no result: GIRK2 act)
CC12CCC(C(=O)Nc3ccccc3-n3cccc3)(CC1=O)C2(C)C (stereo unspecified)	AMPAR-TARP mod active (no result: GIRK2 act)
O=c1nc(SCc2ccc(Br)cc2)c2c(n1CC1CCCO1)CCCC2 (stereo unspecified)	AMPAR-TARP mod active
Cc1cc(C)n(-c2nc3c(c(=O)n2CC(=O)N(C)c2ccccc2)CCC3)n1	none
COc1cccc(C(=O)NCCNC(=O)c2ccc(NC(=O)C(C)C)cc2)c1OC	none
Cc1nn(C2CCS(=O)(=O)C2)c2nc(-c3cccs3)cc(C(=O)Nc3ccc(F)cc3)c12 (stereo unspecified)	none
CC(=O)c1ccc(NC(=O)Cn2nc(-c3ccc4c(c3)OCO4)ccc2=O)cc1	none
COC(=O)NCCc1nc2ccccc2n1Cc1c(F)cccc1Cl	AMPAR-TARP mod active (no result: GIRK2 act)
